Experiment [1] in a line: growth inhibition of DIPG glioma cells, dose response, cell-based, SU-DIPG-XVII, MIPE5.0, CellTiter-Glo, qHTS (AID 1347060; cut-off not given, nearly all actives have AC50 up to about 26 µM;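 as to AC50: cells exposed to compound for 48 hours before viability readout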). The note with it: SU-DIPG-XVII viability, CellTiter-Glo ATP luminescence. On the technique in general: In ATP-based viability assays light output follows the ATP content of the culture.
Experiment [2] is described as follows: growth inhibition of DIPG glioma cells, dose response, cell-based, JHH-DIPG-1, MIPE4.0, CellTiter-Glo, qHTS (AID 1347062; cut-off not given, nearly all actives have AC50 up to about 27 µM;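 as to AC50: cells exposed to compound for two days before readout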). The settings on record: JHH-DIPG-1 viability, CellTiter-Glo ATP luminescence.
The nature of experiment [3]: growth inhibition of DIPG glioma cells, dose response, cell-based, SU-DIPG-XIII, MIPE5.0, CellTiter-Glo, qHTS (AID 1347064; cut-off not given, nearly all actives have AC50 up to about 23 µM;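 as to AC50: cells exposed to compound for 48 hours before the viability read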). The settings on record: SU-DIPG-XIII viability, CellTiter-Glo ATP luminescence.
The nature of experiment [4]: viability loss in pontine glioma line – cell-based, SU-DIPG-XXV, MIPE5.0, CellTiter-Glo, qHTS, dose response (AID 1347065; cut-off not given, nearly all actives have AC50 up to about 26 µM;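 also: cells exposed to compound for 48 hours before ATP readout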). The settings on record: CellTiter-Glo ATP luminescence.
The nature of experiment [5]: JHH-DIPG-1 glioma cell viability, MIPE5.0 library, CellTiter-Glo luminescence, qHTS (AID 1347067; cut-off not given, nearly all actives have AC50 up to about 26 µM;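 also: cells exposed to compound for 48 hours before readout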). The settings on record: JHH-DIPG-1 glioma viability, CellTiter-Glo ATP luminescence.
The nature of experiment [6]: SU-DIPG-XXV glioma cell viability, MIPE5.0 library, qHTS (AID 1347068; cut-off not given, nearly all actives have IC50 up to about 30 µM;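 as to IC50: cells exposed to compound for 48 hours before viability readout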).
Experiment [7] in a line: sensitizers of A549 cells to miR-34 induction, primary screen, imaging, A549 dox-inducible miR-34, nuclei and caspase counts (AID 1347080;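 active = compounds whose cell count with miR-34 switched on is under 0.7 times the count with it off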). The note with it: A549 miR-34 inducible, Hoechst nuclei count, 48 h.
Experiment [8] in a line: modifiers of HSF1 nuclear foci, imaging, Selleck Cancer Library (AID 1347162; in the data active = plate-normalised HSF1 focus index below about 0.46). The settings on record: human cells, at 10 µM; SSMD: measured here: HSF1 foci SSMD mean; cell count: measured here: cell number; plate-normalised HSF1 focus index: stronger effect = lower value.
A short description of experiment [9]: survival rescue of mitochondrial mutant cells in low glucose, primary screen, MELAS cybrids, Rieske KO mouse fibroblasts, CellTiter-Glo (AID 1508586;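 active = mean z-score across replicates of 1.96 or higher in either the MELAS or the Rieske mutant cell line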;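 also: z relative to plate mean and SD of compound and empty wells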).
The nature of experiment [10]: ovarian cancer cell viability with rucaparib, profiling panel, oncology-focused library, rucaparib conditional (AID 1508598). The settings on record: patient-derived ovarian cancer cells, CellTiter-Glo viability, 144 h, stronger effect = lower value.
Experiment [11] in a line: SU-DIPG-VI glioma cell viability, MIPE4.0 library, CellTiter-Glo luminescence, qHTS (AID 1347066; cut-off not given, nearly all actives have AC50 up to about 30 µM;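 also: cells exposed to compound for 48 hours before readout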). The note with it: CellTiter-Glo ATP luminescence.
[12] abbreviates: stronger effect = lower value, cell number ratio, induced over uninduced.
[13] abbreviates: measured here: relative caspase fold change +Dox/-Dox.
[14] abbreviates: measured here: total cells with miR-34 induction, stronger effect = lower value.
[15] abbreviates: measured here: total cells without miR-34 induction.
[16] abbreviates: MELAS cybrid survival, CellTiter-Glo 48 h, stronger effect = higher value.
Setting [17] is: Rieske KO mouse fibroblast survival, CellTiter-Glo 72 h.

Where “and” joins values, the source holds several entries; their conditions need not be identical. Identical values can stand only once. Inconclusive results are not listed. Calls of active or inactive are those of the source.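 The calls were made as follows, unless noted: active = normalized viability below 100% at a tested concentration; inactive = the rest.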

Broadly, the AC50 is the concentration at which the activity in the assay is half-maximal. As a reminder, the viability is a read-out of living cells in per cent, often relative to untreated cells. `CC(=O)c1c(C)c2cnc(Nc3ccc(N4CCNCC4)cn3)nc2n(C2CCCC2)c1=O`: the AC50 in [1] was 23.5 µM (active); in experiment [2], 29.6 µM (active); in experiment [3], 20.9 µM (active); in [4] it was 18.6 µM (active); in experiment [5], 20.9 µM (active). The molecule was called inactive in experiment [6]. In addition, the values for the fold change in experiment [7] (setting [12]) and in experiment [7] (setting [13]) were 0.86 (inactive) and 1.36, respectively. Further, the cell count in experiment [7] (setting [14]) was determined as 3100; in experiment [7] (setting [15]), 3600; in experiment [8] it was 5060. Further, the SSMD in [8] is -9.93. Moreover, the plate-normalised HSF1 focus index in [8] was 0.38 (inactive). The values for the z-score in experiment [9] (setting [16]) and in experiment [9] (setting [17]) were 0.0111 (inactive) and -0.48, respectively. The viability is 132% (inactive) in [10] (at 0.000305 µM, OCI-C5x cells, with rucaparib 10 µM, 100% = cells with rucaparib alone); 95.6% (active) in experiment [10] (at 0.000305 µM, OCI-C5x cells, without rucaparib); 93.8% (active) in [10] (at 0.000305 µM, OCI-P5x cells, with rucaparib 20 µM, 100% = cells with rucaparib alone); 93.8% (active) in experiment [10] (at 0.000305 µM, OCI-P5x cells, without rucaparib); 119% (inactive) in experiment [10] (at 0.00122 µM, OCI-C5x cells, with rucaparib 10 µM, 100% = cells with rucaparib alone); 104% (inactive) in [10] (at 0.00122 µM, OCI-C5x cells, without rucaparib). Besides, the viability in experiment [10] (at 0.00122 µM, OCI-P5x cells, with rucaparib 20 µM, 100% = cells with rucaparib alone) was 94.1% (active); in experiment [10] (at 0.00122 µM, OCI-P5x cells, without rucaparib) it was 91.2% (active); in [10] (at 0.00488 µM, OCI-C5x cells, with rucaparib 10 µM, 100% = cells with rucaparib alone), 119% (inactive); in [10] (at 0.00488 µM, OCI-C5x cells, without rucaparib), 104% (inactive); in experiment [10] (at 0.00488 µM, OCI-P5x cells, with rucaparib 20 µM, 100% = cells with rucaparib alone), 95.4% (active); in experiment [10] (at 0.00488 µM, OCI-P5x cells, without rucaparib) it was 100% (inactive). In addition, the viability in experiment [10] (at 0.0195 µM, OCI-C5x cells, with rucaparib 10 µM, 100% = cells with rucaparib alone) is 122% (inactive); in [10] (at 0.0195 µM, OCI-C5x cells, without rucaparib), 116% (inactive); in experiment [10] (at 0.0195 µM, OCI-P5x cells, with rucaparib 20 µM, 100% = cells with rucaparib alone), 95% (active); in experiment [10] (at 0.0195 µM, OCI-P5x cells, without rucaparib) it was 94.4% (active); in experiment [10] (at 0.0781 µM, OCI-C5x cells, with rucaparib 10 µM, 100% = cells with rucaparib alone) it was 115% (inactive); in [10] (at 0.0781 µM, OCI-C5x cells, without rucaparib), 118% (inactive). In addition, the viability in experiment [10] (at 0.0781 µM, OCI-P5x cells, with rucaparib 20 µM, 100% = cells with rucaparib alone) is 96.9% (active); in experiment [10] (at 0.0781 µM, OCI-P5x cells, without rucaparib), 103% (inactive); in [10] (at 0.313 µM, OCI-C5x cells, with rucaparib 10 µM, 100% = cells with rucaparib alone), 111% (inactive); in experiment [10] (at 0.313 µM, OCI-C5x cells, without rucaparib), 126% (inactive); in [10] (at 0.313 µM, OCI-P5x cells, with rucaparib 20 µM, 100% = cells with rucaparib alone), 99.2% (active); in [10] (at 0.313 µM, OCI-P5x cells, without rucaparib), 98.7% (active). Also, the viability is 115% (inactive) in [10] (at 1.25 µM, OCI-C5x cells, with rucaparib 10 µM, 100% = cells with rucaparib alone); 133% (inactive) in [10] (at 1.25 µM, OCI-C5x cells, without rucaparib); 97.6% (active) in experiment [10] (at 1.25 µM, OCI-P5x cells, with rucaparib 20 µM, 100% = cells with rucaparib alone); 99.7% (active) in experiment [10] (at 1.25 µM, OCI-P5x cells, without rucaparib); 114% (inactive) in [10] (at 5 µM, OCI-C5x cells, with rucaparib 10 µM, 100% = cells with rucaparib alone); 139% (inactive) in [10] (at 5 µM, OCI-C5x cells, without rucaparib). The viability is 103% (inactive) in experiment [10] (at 5 µM, OCI-P5x cells, with rucaparib 20 µM, 100% = cells with rucaparib alone) and 97.9% (active) in experiment [10] (at 5 µM, OCI-P5x cells, without rucaparib).

For the molecule `CCCNS(=O)(=O)Nc1ncnc(OCCOc2ncc(Br)cn2)c1-c1ccc(Br)cc1`, the outcome in experiment [1], in experiment [2], in experiment [3], in experiment [11], in [5] and in experiment [6] was inactive. Moreover, the fold change in experiment [7] (setting [12]) was 0.925 (inactive); in experiment [7] (setting [13]), 0.512. The cell count in experiment [7] (setting [14]) was found to be 8090; in experiment [7] (setting [15]), 8750. For the same molecule, the z-score is -0.373 (inactive) in [9] (setting [16]) and -0.0447 in experiment [9] (setting [17]).

As a reminder, the IC50 is the concentration needed to halve the response being measured. Consider `COc1ccc2c(c1)c(C1=C(c3c[nH]c4ccccc34)C(=O)NC1=O)cn2CCCN(C)C`, for which the AC50 in experiment [1] was 20.9 µM (active); in experiment [2], 16.6 µM (active); in experiment [4], 20.9 µM (active); in [5] it was 20.9 µM (active). The 50% inhibitory concentration (IC50) in experiment [6] was 29.5 µM (active). For the same molecule, the fold change in experiment [7] (setting [12]) is 0.91 (inactive) and 0.965 (inactive); in [7] (setting [13]), 0.481 and 1.22. For the same molecule, the cell count was 4170 and 4590 in [7] (setting [14]); 4580 and 4760 in [7] (setting [15]). Besides, the z-score in [9] (setting [16]) was -0.592 (inactive); in [9] (setting [17]), -0.0818.

Take `CS(=O)(=O)Oc1ccc2c(NC(N)=O)c(C(=O)c3ccc(Cl)cc3Cl)oc2c1`: the result in experiment [1], in experiment [3], in [4], in experiment [5] and in experiment [6] was inactive. In addition, in [2], the AC50 is 2.35 µM (active).

(Values after PubChem BioAssay.)
